Laboratory results as given in ChEMBL document CHEMBL1201862, “PubChem BioAssay data set” (2004).
About 2,500 (4.5%) of roughly 55,000 sequences were called active. No stated cut-off is given here; in the data, active = GI50 up to about 1.1 µM and inactive = higher. Not all results are given here. Results with a measured potency or affinity are listed apart.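 Assay format: 96-well plates, 48-hour exposure. GI50 is the concentration that inhibits growth by half.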

What follows are substances tested on EKVX (assay: NCI tumour cell line growth inhibition, 48 h).

Going from “[Bis(aminomethyl)pentamethylenesilane]dichloropaltinum(II), CHEMBL2146202” to “[Bis(aminomethyl)ethylmethylsilane]tetrachloroplatinum(IV), CHEMBL2146192”, the GI50 rises from 18.2 µM to 29.6 µM (1.6-fold).

“[Bis(aminomethyl)tetramethylenesilane]tetrachloropaltinum(IV), CHEMBL2146189” and “[Bis(aminomethyl)tetramethylenesilane]dichloropaltinum(II), CHEMBL2146205” are within 1.5-fold of each other in GI50: 40.9 µM for the first, 55.6 µM for the second.

Going from “[Bis(aminomethyl)dimethylsilane]tetrachloroplatinum(IV), CHEMBL2146190” to CISPLATIN, CHEMBL11359, the GI50 falls from 38.2 µM to 7.1 µM (5.4-fold).

First: [Bis(aminomethyl)diethylsilane]tetrachloroplatinum(IV), CHEMBL2146203
Second: mu-(1,7-nanodiamine-N,N')bis-(cis-aminedichloroplatimum (II)), CHEMBL2146215
The GI50 of the first is lower: 31.6 µM for the first, > 100 µM for the second.

Compared with “[Bis(aminomethyl)dimethylsilane]dichloroplatinum (II), CHEMBL2146201”, “[Bis(aminomethyl)pentamethylenesilane]tetrachloropaltinum(IV), CHEMBL2146204” is lower in GI50: > 100 µM for the first, 56.1 µM for the second.

With “cis-Bis[[(trimethylsilyl)methyl]amino]tetrachloroplatinum(IV), CHEMBL2146191” the GI50 was 4.68 µM.
